In the library only some 5.3% were active in any assay of this set; here they are far more common.
CtBP-E1A inh: inhibitors of CtBP/E1A interaction. activity change, % (concentration not given with the values). 340,000 compounds, 0.49% hits. AlphaScreen GST-E1A/His-CtBP binding, 1536-well; active compounds read low; in the data active means activity change below about -65%; inconclusive means mostly about -30% to -63%; further: on the % scale 0 is the no-effect control and ±100 the full control effect
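Steps: dispense buffer (Tris pH 8.0, NaCl 300 mM, TCEP 1 mM, BSA, Tween 20); add 5X protein mix (GST-E1A, His-CtBP, 125 nM each); pin 23 nL compound; 2 h at 37 °C, dark; add 5X beads (50 ug/mL); 1 h; read.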
HP1b chromo inh: inhibitors of HP1-beta chromodomain binding to methylated histone tails; P83916; AlphaScreen HP1-beta / biotin-H3K9me3 peptide binding; Potency, µM (series often up to 114 µM), inactives show top-dose activity change, negative = inhibition, actives largely listed as inhibitors; 390,000 compounds, 0.56% hits; AID 540317; further: potency means the concentration at half of the fitted maximal effect; nearly all actives have a fitted effect of over 70% in size
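Compound inhibition of the preformed complex between 50 nM HP1-beta and 50 nM biotinylated H3K9me3 peptide was read by AlphaScreen. Buffer was PBS pH 7.4 with 0.01% Tween-20. Incubations ran 30 min at room temperature, with 10 ug/mL donor/acceptor beads.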
BAZ2B block: BAZ2B (human) inhibition; Q9UIF8; AlphaScreen BAZ2B-H3K14Ac peptide displacement; Potency, µM (titrated, usually from 114 µM), inactives show at the top dose activity change, negative = inhibition, actives largely listed as inhibitors; 360,000 compounds, 4.4% hits; AID 504333; further: potency means the concentration at half of the fitted maximal effect; on the % scale 0 is the no-effect control and ±100 the full control effect; nearly all actives have a fitted effect of over 60% in size
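Compounds, titrated to a top concentration of 110 uM, were incubated 30 min at room temperature with preformed BAZ2B/acetyl-K14 H3 peptide complex (50 nM each). Proximity signal was measured by AlphaScreen after 20 min with beads.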
TDP1 block: blocks human tyrosyl-DNA phosphodiesterase 1; recombinant TDP1, AlphaScreen DNA substrate cleavage; Potency, µM (top dose mostly 130 µM), without a hit: at the highest dose activity change, negative = inhibition, hits mostly inhibitors; 350,000 compounds, 0.28% hits; further: potency means the concentration at half of the fitted maximal effect; on the % scale 0 is the no-effect control and ±100 the full control effect; nearly all actives have a fitted effect of over 40% in size
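Signal: AlphaScreen proximity between streptavidin donor and anti-FITC acceptor beads on intact substrate. Reaction: Tdp1 1 nM, substrate 15 nM final, 5 min RT after 15 min compound preincubation.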
JMJD2A Tudor: blocks the human JMJD2A Tudor domain; Potency, µM (titrated, usually from 114 µM), without a hit: at the highest dose activity change, negative = inhibition, most hits filed as inhibitors; 390,000 compounds, 4.4% hits; AID 504339; AlphaScreen JMJD2A-Tudor / H3K4me3 peptide binding; further: potency means the concentration at half of the fitted maximal effect; on the % scale 0 is the no-effect control and ±100 the full control effect; nearly all actives have a fitted effect of over 50% in size
Six1-Eya2 inh: inhibitors of human Six1/Eya2 interaction | Q15475+O00167 | AlphaScreen GST-Six1/His-Eya2 binding, biochemical; active compounds read low | activity change, % (test concentration not listed) | 360,000 compounds, 0.56% hits; in the data active means activity change below about -65%; inconclusive means mostly about -30% to -63%; further: on the % scale 0 is the no-effect control and ±100 the full control effect
Target sequence (O00167 whole entry, looked up): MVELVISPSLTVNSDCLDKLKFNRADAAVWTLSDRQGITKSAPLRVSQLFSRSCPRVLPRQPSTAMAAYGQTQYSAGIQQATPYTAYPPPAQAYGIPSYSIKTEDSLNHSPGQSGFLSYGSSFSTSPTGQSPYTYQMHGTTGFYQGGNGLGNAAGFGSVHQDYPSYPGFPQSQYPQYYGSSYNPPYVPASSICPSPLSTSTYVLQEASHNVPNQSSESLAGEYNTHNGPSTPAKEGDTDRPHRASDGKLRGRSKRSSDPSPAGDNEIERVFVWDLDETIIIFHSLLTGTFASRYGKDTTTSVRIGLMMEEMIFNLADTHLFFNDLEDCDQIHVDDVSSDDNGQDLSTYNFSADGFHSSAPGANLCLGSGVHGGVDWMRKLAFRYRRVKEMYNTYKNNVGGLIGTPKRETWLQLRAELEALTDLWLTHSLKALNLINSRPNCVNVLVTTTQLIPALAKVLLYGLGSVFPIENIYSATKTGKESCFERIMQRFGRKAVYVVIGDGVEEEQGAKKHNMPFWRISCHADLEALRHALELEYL
Target sequence (Q15475 whole entry, looked up): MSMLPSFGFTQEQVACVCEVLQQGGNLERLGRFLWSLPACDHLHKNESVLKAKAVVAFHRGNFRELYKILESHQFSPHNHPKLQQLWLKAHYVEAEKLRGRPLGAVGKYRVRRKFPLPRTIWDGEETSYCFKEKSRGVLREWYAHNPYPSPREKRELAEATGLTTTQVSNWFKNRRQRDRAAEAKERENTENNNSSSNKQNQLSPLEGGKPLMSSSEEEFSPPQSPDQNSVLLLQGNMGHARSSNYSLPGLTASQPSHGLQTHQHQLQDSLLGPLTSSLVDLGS
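GST-Six1 + His-Eya2 (5X stock: 250/500 nM); Tris pH 8.0, 300 mM NaCl, 0.05% BSA, 0.02% Tween 20; GSH donor/Ni acceptor beads; 1 h 37 °C dark; AlphaScreen readout.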
* marks the source's active call; other numbers are inactive results; [ ] = remark or other dose. Unless noted, the call rests on the fitted dose curve; in most records, active means well fitted inhibition curve with a large enough effect; inconclusive means small, poorly fitted or top-dose-only effect; inactive means no such curve, though single readings can be large or run the other way.

`CC(C)N1CCN(C(=O)c2ccc([N+](=O)[O-])cc2)CC1` gave HP1b chromo inh inconclusive, JMJD2A Tudor 79µM* and Six1-Eya2 inh -4.
O=C(Nc1ncccc1O)c1ccc(NS(=O)(=O)c2ccc3[nH]c(=O)[nH]c3c2)cc1 was read as CtBP-E1A inh inconclusive, HP1b chromo inh -4%, BAZ2B block 79µM*, TDP1 block -17%, JMJD2A Tudor -22% and Six1-Eya2 inh inconclusive.
CC(C)c1cccc(C(C)C)c1NC(=O)CNCC(O)c1ccccc1 (stereo not drawn) was read as CtBP-E1A inh 33, HP1b chromo inh -32%, BAZ2B block 50µM*, JMJD2A Tudor 56µM* and Six1-Eya2 inh 8.
`O=c1c2sc3ccccc3c2n(Cc2cccc(C(F)(F)F)c2)c(=O)n1Cc1ccc(F)cc1` gave HP1b chromo inh 76%, BAZ2B block 23%, TDP1 block 1% and JMJD2A Tudor -21%.
COc1ccc(N2CCN(CC(=O)Nc3sccc3C#N)CC2)cc1 was read as CtBP-E1A inh -10, HP1b chromo inh 2%, BAZ2B block inconclusive, TDP1 block 5%, JMJD2A Tudor -35% and Six1-Eya2 inh -12.
`COCCN(C/C=C/c1ccccc1)C/C=C/c1ccccc1` gave CtBP-E1A inh 5, HP1b chromo inh inconclusive, BAZ2B block inconclusive, JMJD2A Tudor 1µM* and Six1-Eya2 inh 6.
COc1ccc(-c2nc(C#N)c(N3CCC(C)CC3)o2)cc1 was read as CtBP-E1A inh -4, HP1b chromo inh -21%, BAZ2B block 5µM*, JMJD2A Tudor inconclusive and Six1-Eya2 inh 4.
`CCOc1ccc(S(=O)(=O)Nc2cc(NS(=O)(=O)c3ccc(OCC)cc3)cc(C(=O)O)c2)cc1` gave HP1b chromo inh -1%, TDP1 block 3.5µM*, JMJD2A Tudor inconclusive and Six1-Eya2 inh -7.
`CCc1ccc(NC(=O)c2ccc3c(O)c(S(=O)(=O)c4ccc(Cl)cc4)c(=O)[nH]c3c2)cc1` gave HP1b chromo inh 17%, BAZ2B block -14%, TDP1 block 0% and JMJD2A Tudor -24%.
`COc1ccc(/C=C/C(=O)Oc2cccc(/C=N/NC(=O)COc3c(C)cccc3C)c2)cc1` gave CtBP-E1A inh -8, HP1b chromo inh 20%, BAZ2B block 100µM*, TDP1 block 1%, JMJD2A Tudor 2% and Six1-Eya2 inh 9.
For CC(c1ccccc1)n1c(-c2ccc(Cl)cc2)n[nH]c1=S (stereo not drawn) the results were CtBP-E1A inh 2, HP1b chromo inh 33%, BAZ2B block -35%, TDP1 block 5%, JMJD2A Tudor -34% and Six1-Eya2 inh -4.
Screening C[C@]12CCC(=O)C=C1CC[C@@H]1[C@H]2[C@@H](O)C[C@@]2(C)[C@H]1CC[C@]2(O)C(=O)CO returned TDP1 block 4%.
Screening O=C(Nc1ccccc1)c1cc(-c2ccccc2Cl)no1 returned CtBP-E1A inh 8, HP1b chromo inh -2%, BAZ2B block 5%, TDP1 block 2%, JMJD2A Tudor 28µM* and Six1-Eya2 inh -4.
Cc1cccc(N=Nc2cn[nH]c2-c2ccco2)c1 was read as HP1b chromo inh inconclusive, BAZ2B block 20µM*, TDP1 block 9%, JMJD2A Tudor -11%[11.4 µM] and Six1-Eya2 inh -11.
For COc1cccc(NC(=O)c2sc3nc(C)c(C(=O)Nc4ccc(C)cc4C)c(-c4ccco4)c3c2N)c1 the results were HP1b chromo inh 56%, BAZ2B block -2%, TDP1 block 6% and JMJD2A Tudor -13%.
Screening COc1ccc(/C=C2\CCC(C3CCCC3)C2=O)cc1 (stereo not drawn) returned CtBP-E1A inh 1, HP1b chromo inh 4%, BAZ2B block 13%, JMJD2A Tudor -4% and Six1-Eya2 inh 18.
`CCCC[C@@H]1CNCCN1CCc1cccc(F)c1` gave CtBP-E1A inh 4, HP1b chromo inh 34%, BAZ2B block -36%, TDP1 block -1%, JMJD2A Tudor -12% and Six1-Eya2 inh 2.
Screening CCc1cc(=O)oc2cc(C)cc(OC(C)C(=O)NCCN3CCOCC3)c12 (stereo not drawn) returned CtBP-E1A inh 2, HP1b chromo inh 45%, BAZ2B block -11%, TDP1 block 3%, JMJD2A Tudor -9% and Six1-Eya2 inh 2.
For CCOc1ccc(C2C(C(=O)c3ccco3)=C(O)C(=O)N2CCCn2ccnc2)cc1 (stereo not drawn) the results were CtBP-E1A inh 3, HP1b chromo inh 22%, BAZ2B block -2%, TDP1 block 2%, JMJD2A Tudor 45µM* and Six1-Eya2 inh -1.
Cc1ccc(-n2[nH]c(C)c(/C=N/NC(=O)c3ccc(O)cc3O)c2=O)cc1 was read as CtBP-E1A inh inconclusive, HP1b chromo inh 22%, BAZ2B block 28µM*, JMJD2A Tudor 32µM* and Six1-Eya2 inh inconclusive.
Screening Cc1ccc(N2C(=O)C(Cl)=C(N3CCN(C)CC3)C2=O)c(C)c1 returned CtBP-E1A inh -3, HP1b chromo inh 52%, BAZ2B block 3%, TDP1 block 1%, JMJD2A Tudor -16% and Six1-Eya2 inh 5.
CCOc1ccc(NC(=O)Cn2nc3c(cc2=O)CC(C)CC3)cc1 (stereo not drawn) was read as HP1b chromo inh 19%[57 µM], BAZ2B block 3%, TDP1 block 7% and JMJD2A Tudor -15%.
Screening Cc1nc(-c2ccccc2)sc1-c1ccc(SCC(=O)Nc2ccc(F)cc2F)nn1 returned HP1b chromo inh 53%, BAZ2B block -5%, TDP1 block 3% and JMJD2A Tudor 5%.
Screening COc1ccc(Br)cc1CNC(=O)c1cc2n(n1)CCCN(Cc1ccc(C)cc1)C2=O returned HP1b chromo inh 31%, BAZ2B block -6%, TDP1 block 1% and JMJD2A Tudor -6%.
For O=C(COC(=O)c1c2c(nc3ccccc13)/C(=C/c1ccco1)CC2)NC1CCCC1 the results were CtBP-E1A inh -4, HP1b chromo inh inconclusive, BAZ2B block 10µM*, JMJD2A Tudor inconclusive and Six1-Eya2 inh -8.
`Nc1scc2c(C(=O)O)nn(-c3ccccc3)c(=O)c12` gave HP1b chromo inh -1%, BAZ2B block inconclusive, TDP1 block -1% and JMJD2A Tudor 79µM*.
COc1ccc(-c2ccc(OC)c([C@H]3[C@H]4C=CC[C@@H](C)[C@@H]4C(=O)N3Cc3ccccc3)c2)cc1C was read as CtBP-E1A inh 4, HP1b chromo inh 38%, BAZ2B block -11%, TDP1 block 2%, JMJD2A Tudor -12% and Six1-Eya2 inh 2.
Screening CN(C)c1ccc(C=C2C=Cc3ccccc32)cc1 returned CtBP-E1A inh -4, HP1b chromo inh inconclusive, JMJD2A Tudor 14µM* and Six1-Eya2 inh -71*.
CCC(C)c1ccc(O[C@@H]2O[C@H](CO)[C@@H](O)[C@H](O)[C@H]2NC(C)=O)cc1 (stereo partly drawn) was read as TDP1 block 1%.

Screens as filed in PubChem BioAssay.
